# Measured values taken from PubChem BioAssay AID1259418 (Broad Institute, 2018).
# Screen size: about 3,400 compounds; about 840 (25%) were called active. About 11% were inconclusive and are not listed.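 Rule for the calls: active = fitted half-maximal concentration of signal decrease at or below twice the sample's top tested concentration; inconclusive = flat curve between -70 and -30 percent, or poor fit; inactive = flat within 30 percent, signal rise, or potency above limit.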 Only a sample is shown. Entries with a potency or affinity are not part of this list.
# Assay: T. gondii growth inhibition with IFN-gamma, dose response, cell-based, ME49Luc, HeLa, luciferase, 72 h (AID 1259418)
# Details: T. gondii ME49Luc in IFN-y HeLa, hits give low values, -100% = high-dose IFN-γ control wells; at 19.5 µM unless noted
row,SMILES,max activity
1,CCc1nc(OCC(=O)Nc2ccc(Cl)c(Cl)c2)c2ccccc2n1,-17.2% (inactive)
2,Cc1ccc(CNC(=O)Nc2ccc(-c3nc(-c4cc(C)ccc4C)co3)cc2)cc1,-8.13% [at 5 µM] (inactive)
3,COc1ccc(CC(=O)N2CCC3(CC2)Nc2cc(OC)ccc2-n2cccc23)cc1,20.2% [at 10 µM] (inactive)
4,COc1ccc(-c2nc(Nc3ccc(Br)cc3F)c3ccccc3n2)cc1,21.7% (inactive)
5,O=C(NCCc1csc(-c2ccccc2)n1)[C@H]1CSCN1C(=O)COc1ccccc1,9.43% (inactive)
6,Cc1ccc2c(c1C)-n1cccc1C1(CCN(C(=O)c3cccc(Cl)c3)CC1)N2,6.45% (inactive)
7,O=C(C1CCCCC1)N1[C@@H](CO)[C@@H]2c3ccccc3N(S(=O)(=O)c3ccccc3)C[C@@H]21,38.7% (inactive)
8,O=C(C1CCCCC1)N1[C@H](CO)[C@@H]2c3ccccc3N(S(=O)(=O)c3ccccc3)C[C@@H]21,26.4% (inactive)
9,O=C(NCc1cncc2c1CCN(Cc1cccc(F)c1)C2)C1CC1,11.5% (inactive)
10,O=C(CCc1ccccc1)Nc1ccc(-c2nc(-c3ccccc3)co2)cc1,120% [at 10 µM] (inactive)
11,O=C(Nc1cccc(F)c1)N1CCCCN2[C@H](C1)[C@@H](c1ccc(C#Cc3cccnc3)cc1)[C@@H]2CO,-8.44% [at 0.6 µM] (inactive)
12,O=C(c1cccc(F)c1)N1CCCCN2[C@H](CO)[C@H](c3ccc(C#CC4(O)CCCC4)cc3)[C@H]2C1,-28.8% [at 21 µM] (inactive)
13,O=C(c1cccc(F)c1)N1CCCCN2[C@H](C1)[C@H](c1ccc(C#CC3(O)CCCC3)cc1)[C@@H]2CO,-13.9% [at 2.6 µM] (inactive)
14,CCN(CCCNc1nc(-c2ccc(OC)cc2)nc2ccccc12)c1cccc(C)c1,21.1% (inactive)
15,COc1ccc(NC(=O)CN2CCC3(CC2)N=C(c2ccc(F)cc2)C(=O)N3)c(OC)c1,-31.1% [at 0.35 µM] (inactive)
16,COc1ccc(-c2nc(N3CCN(Cc4ccc5c(c4)OCO5)CC3)c3ccccc3n2)cc1,17.4% [at 2.6 µM] (inactive)
17,Cc1ccc(N2CCN(c3nc(-c4ccc(Cl)cc4)nc4ccccc34)CC2)c(C)c1,25.4% (inactive)
18,CCOc1ccccc1NC(=O)COc1nc(CC)nc2ccccc12,-13.2% [at 0.35 µM] (inactive)
19,O=C(NC1CCCC1)N1CCCCN2[C@@H](CO)[C@@H](c3ccc(-c4cccnc4)cc3)[C@@H]2C1,33.9% (inactive)
20,O=C(NC1CCCC1)N1CCCCN2[C@H](CO)[C@@H](c3ccc(-c4cccnc4)cc3)[C@H]2C1,11.4% (inactive)
21,COc1ccc(-c2nc(NC(C)CCc3ccccc3)c3ccccc3n2)cc1 (stereo unspecified),13.7% (inactive)
22,CCOc1ccc(S(=O)(=O)N2CCc3nc(-c4ccc(OC)cc4)sc3C2)cc1,-25.8% [at 0.16 µM] (inactive)
23,Cc1nc(-c2ccc(F)cc2)sc1-c1ccc(SCc2ccccc2F)nn1,-39.8% (inactive)

row,SMILES,max activity
1,Clc1ccc(-c2nc(NCCCN3CCc4ccccc4C3)c3ccccc3n2)cc1,-15.5% [at 0.16 µM] (inactive)
2,Cc1nc(OCC(=O)Nc2ccc(F)c(Cl)c2)c2ccccc2n1,21% [at 0.68 µM] (inactive)
3,COC(=O)/C=c1\sc2nc(=O)c(C)nn2c1=O,25.1% [at 10 µM] (inactive)
4,Cc1nc(-c2ccc(F)cc2)sc1-c1ccc(SCc2ccc(Cl)cc2Cl)nn1,-14.7% [at 5 µM] (inactive)
5,Cc1cccc(CSc2ccc(-c3sc(-c4ccc(F)cc4)nc3C)nn2)c1,-11.3% [at 0.35 µM] (inactive)
6,Cc1cccc(OCC(=O)Nc2ccc(-c3nc(-c4ccccc4)co3)cc2)c1C,-18.6% [at 2.6 µM] (inactive)
7,Cc1ccccc1-c1ccc([C@H]2[C@@H](CO)N3C(=O)CN(C(=O)c4ccncc4)C[C@@H]23)cc1,27.7% (inactive)
8,O=C(c1cnccn1)N1CC(=O)N2[C@H](CO)[C@@H](c3ccc(/C=C/c4ccccc4)cc3)[C@H]2C1,28.4% (inactive)
9,COc1cccc(-c2ccc([C@@H]3[C@H]4CN(C(=O)c5cccnc5)CC(=O)N4[C@H]3CO)cc2)c1,12.1% (inactive)
10,COc1cccc(-c2ccc([C@H]3[C@H](CO)N4C(=O)CN(C(=O)c5cccnc5)C[C@@H]34)cc2)c1,25.9% (inactive)
11,Cc1ccccc1-c1ccc([C@@H]2[C@H](CO)N3C(=O)CN(C(=O)c4ccncc4)C[C@@H]23)cc1,29.6% (inactive)
12,O=C(CCC1N=C2c3ccccc3N=C(SCc3cc(=O)n4ccccc4n3)N2C1=O)NCc1ccc(F)cc1 (stereo unspecified),26.8% (inactive)
13,COc1ccc(-c2noc(-c3nnn(Cc4nc(-c5ccccc5OC)oc4C)c3C)n2)cc1OC,11.4% [at 0.16 µM] (inactive)
14,COc1ccc(-c2nc3c(s2)CN(C(=O)Nc2ccc(C)cc2)CC3)cc1OC,-13% [at 0.35 µM] (inactive)
15,O=C1CCc2cc(S(=O)(=O)NCc3cccn3Cc3ccccc3F)ccc2N1,12.6% (inactive)
16,CCOC(=O)CSC1=Nc2ccccc2C2=NC(CCC(=O)NCc3ccc4c(c3)OCO4)C(=O)N12 (stereo unspecified),25.7% [at 2.6 µM] (inactive)
17,Cc1nc(OCC(=O)Nc2ccc(Cl)c(C(F)(F)F)c2)c2ccccc2n1,27.7% [at 0.35 µM] (inactive)
18,COc1ccc(-c2nc3c(s2)CN(C(=O)Nc2cc(C)ccc2OC)CC3)cc1,17% (inactive)
19,O=C(c1cnccn1)N1CC(=O)N2[C@H](CO)[C@@H](c3ccc(-c4cccc(F)c4)cc3)[C@H]2C1,46.4% (inactive)
20,O=C(c1cnccn1)N1CC(=O)N2[C@H](C1)[C@H](c1ccc(-c3cccc(F)c3)cc1)[C@@H]2CO,32.8% (inactive)
21,Cc1oc(-c2cccc(Cl)c2)nc1CN1CCN(C(=O)NC2CCCCC2)CC1,20.5% [at 1.35 µM] (inactive)
22,CCOC(=O)Cc1ccc(NC(=O)Nc2ccc(-c3nc(-c4cc(C)ccc4C)co3)cc2)cc1,5.78% (inactive)
23,O=C(NCCc1csc(-c2ccccc2)n1)[C@H]1CSCN1C(=O)CCc1ccccc1,14.8% [at 5 µM] (inactive)
